# Source: PubChem
# This is a sample that favours compounds with a hit; in the whole collection about 0.54% have one here.
# BH1578 lux ind = inducers of Vibrio cholerae quorum light production without autoinducers; V. cholerae BH1578 lux reporter, luminescence, 6 h; activation, % at 18.7 µM; 350,000 tested, 0.16% active; AID 588436; in the data active = activation mostly above about 9.7%, no sharp cut-off; inconclusive = no clear call, values can overlap the other calls; inactive = mostly below about 3.7%
# FadD28 binding = inhibitors of Mycobacterium tuberculosis FadD28 bisubstrate binding | FadD28 bisubstrate probe binding, fluorescence polarization | 360,000 tested, 0.22% active | inhibition, % at 12.5 µM; in the data active = inhibition above about 8.5%, passing the limit was not always enough; inconclusive = no clear call, values can overlap the other calls
# Mtb BioA inh = inhibitors of Mycobacterium tuberculosis BioA enzyme | inhibition, % at 9.99 µM | AID 602481 | 360,000 tested, 0.096% active | purified M. tuberculosis BioA enzyme, plate reader; in the data active = inhibition above about 40%; inconclusive = no clear call, values can overlap the other calls
# TcdB inh = inhibitors of Clostridioides difficile toxin B glycohydrolase; P18177; 350,000 tested, 0.24% active; TcdB glycohydrolase enzymatic assay, plate reader; AID 652162; inhibition, % at 9.99 µM; in the data active = inhibition above about 10%
# Active calls of the source: *; i = inactive; ? = inconclusive; / = no result shown; ! = not confirmed by another sample.
SMILES,BH1578 lux ind,FadD28 binding,Mtb BioA inh,TcdB inh
Cc1cc(/C=C2\C(=O)NC(=O)N(Cc3ccccc3)C2=O)c(C)n1-c1ccc(Cl)c(C(=O)O)c1,i,16*,/,-3
Cc1noc(C)c1S(=O)(=O)Nc1ccc2c(c1)CC(=O)N([C@H](C)CO)C[C@@H](C)[C@H](CN(C)CC1CC1)O2,/,/,5,-6
COc1ccccc1NC(=O)N(C)C[C@H]1Oc2cc(Br)ccc2S(=O)(=O)N([C@@H](C)CO)C[C@H]1C,/,/,7,0
CC(C)C#Cc1ccc([C@@H]2[C@H](CO)N3CCCCN(C(=O)c4ccc5c(c4)OCO5)C[C@@H]23)cc1,/,/,-6,-8
CC(=O)c1ccc2c(c1)C1C=CCC1C(C(=O)O)N2 (configuration not stated),0,40*,/,1
CC(C)CC(=O)OC(C)(C)[C@@H]1Cc2c(ccc3ccc(=O)oc23)O1,i,-5,5,3
CCc1ccc2[nH]c(=O)c(C(c3nnnn3Cc3ccccc3)N3CCOCC3)cc2c1 (configuration not stated),i,-1,0,/
COc1cc(N=Nc2c(C)n(C)n(-c3ccccc3)c2=O)ccc1N,i,-1,0,14*
NC(=S)N=Nc1c(O)cc(O)c2[nH]c(=O)ccc12,/,30*,/,0
CCn1cc(C(=O)O)c(=O)c2cc(F)c(N3CCN(C(=S)NC(=O)c4ccccc4Br)CC3)cc21,-1,-2,1,10*
Cc1ccc(S(=O)(=O)Nc2cc(C(=O)NCCN3CCCC3)ccc2N2CCCCC2)cc1,1,-1,1,/
CC(C)OC(=O)c1cccc(C(=O)O)n1,i,-1,0,12*
COC(=O)c1ccc(COc2ccc(/C=N/NC(N)=S)cc2)o1,i,51*,-1,1
Cc1cc(C)c(OCC(O)CN2CCN(C(=O)c3ccccc3)CC2)c(C)c1 (configuration not stated),i,-2,0,1
CN(C)C(=O)C[C@@H]1C[C@H]2c3cc(NC(=O)NC4CCCC4)ccc3O[C@H]2[C@H](CO)O1,/,/,0,0
CC(=O)c1ccc(NC(=O)CNCC(c2ccccc2)N(C)C)cc1 (configuration not stated),i,-1,/,15*
COc1cc(C=NNC(=O)c2ccccc2-n2cccc2)ccc1O,i,-3,-1,13*
Cc1nn(-c2ccccc2Cl)c(Cl)c1/C=N/Nc1cccc(C(=O)O)c1,0,16*,/,/
CCOc1ccc2ccccc2c1/C=N/NC(=O)c1ccncc1,i,-1,-1,11*
COc1cc(-c2n[nH]c(=S)n2/N=C/c2cccn2C)cc(OC)c1OC,-1,-3,/,11*
O=C(Oc1cccc(Br)c1)c1cccnc1,i,2,-2,/
COc1ccc(OC)c(NC(=O)CSCC(=O)O)c1,17*,-1,0,/
CCC(=O)N1CC2(CCN(Cc3ccc(F)cc3)CC2)c2c(n(C)c3cc(OC)ccc23)[C@H]1CO,/,/,/,1
NS(=O)(=O)c1ccc(-c2ccc(/C=C3\NC(=S)NC3=O)o2)cc1,i,10*,2,-6
CCCCCCCCCCCCC/C=C/[C@@H](O)[C@@H](N)CO,1,33*,-2,1
SMILES,BH1578 lux ind,FadD28 binding,Mtb BioA inh,TcdB inh
C[C@@H]1CN([C@@H](C)CO)C(=O)Cc2cc(NC(=O)Cc3cn(C)c4ccccc34)ccc2O[C@@H]1CN(C)C(=O)Nc1ccc(F)cc1,/,/,/,1
Cc1cc(C(=O)NCC(=O)O)c(C)o1,i,-1,-2,0
O=C(Cn1cc(C(F)(F)F)cc(Cl)c1=O)NC1CCS(=O)(=O)C1 (configuration not stated),-1,-3,1,1
CCCCNC(=O)CCC(=O)Nc1ccc2nc(N3CCC(C)CC3)cc(C)c2c1,0,-4,/,0
Cc1nc(N)sc1-c1csc(Nc2cccc(C(=O)O)c2)n1,0,23*,8,7
CCNC(=O)C[C@@H]1CC[C@@H]2[C@H](COc3ccc(NC(C)=O)cc3C(=O)N2C)O1,/,/,0,9
CCN=c1scc(-c2ccco2)n1/N=C/c1ccc(OC)c(O)c1,i,9.4*,-1,-3
C/C=C/c1ccc2c(c1)O[C@H](CN(C)C(=O)c1cnccn1)[C@H](C)CN([C@H](C)CO)S2(=O)=O,/,/,0,-1
Oc1ccc(NC(=S)Nc2ccccc2)cc1,i,-3,0,11*!
C[C@@H]1CN([C@H](C)CO)C(=O)c2cc(NS(=O)(=O)c3cccs3)ccc2O[C@@H](C)CCCCO[C@@H]1CN(C)C(=O)Cc1ccccc1,/,/,-1,1
COCCN1C=C2C(=O)C(C)(OC(=O)CCC(=O)OC)C(=O)C(Br)=C2C=C1c1ccc(OC)cc1 (configuration not stated),-2,-2,0,/
COc1ccccc1N1CCN(CCCCOc2c(OC)cccc2OC)CC1,-1,-4,1,0
Cc1csc(NC(=O)CSc2nnc(NC(=O)NC(C)(C)C)s2)n1,i,12*,-1,1
Cc1c(Br)c(O)c(Br)c(O)c1/C=N/n1c(-c2ccccc2)n[nH]c1=S,i,21*,6,-1
Nc1c(C(=O)NCC2CCCO2)sc2nc3c(c(-c4ccco4)c12)CC/C3=C\c1ccco1 (configuration not stated),0,14*,-1,0
CCOC(=O)C1C(=O)N(C)C2(C)CC1c1ccccc1O2 (configuration not stated),-2,1,/,/
O=C1CN(S(=O)(=O)c2ccccc2)C[C@@H]2[C@H](c3ccc(C#Cc4ccccc4)cc3)[C@H](CO)N12,/,/,/,0
Cc1ccc(CSCCNC(=O)c2ccc(N(C)S(=O)(=O)c3ccccc3)cc2)cc1,0,8.8*,/,/
CC(C)C#Cc1ccc2c(c1)O[C@@H](CN(C)C(=O)C1CCCCC1)[C@@H](C)CN([C@@H](C)CO)S2(=O)=O,/,/,2,/
Cc1cc(C)c(NC(=O)COC(=O)c2cccc3c2C(=O)c2ccccc2C3=O)c(C)c1,1,-1,/,/
Cc1noc(C)c1S(=O)(=O)Nc1ccc2c(c1)C(=O)N([C@@H](C)CO)C[C@H](C)[C@@H](CN(C)C(=O)NC(C)C)O2,/,/,-3,0
CC1=NN(c2nc(-c3ccc(Cl)cc3)cs2)C(=O)C1,0,?,/,/
COc1ccccc1S(=O)(=O)N[C@H]1CC[C@H](CC(=O)NCc2cc(F)cc(F)c2)O[C@H]1CO,/,/,/,1
COCc1c(Br)c(C)nc(OCC(=O)N/N=C/c2ccc(C)o2)c1C#N,1,-3,/,11*
CN(C)c1ccc(Cc2cc3c(O)ccc(O)c3cc(Cc3ccc(N(C)C)cc3)c2=O)cc1,-1,11*,/,1
SMILES,BH1578 lux ind,FadD28 binding,Mtb BioA inh,TcdB inh
Cc1cc(C(=O)NCc2cc(C(=O)O)oc2C)c(C)o1,17*,-3,0,/
CCC(=O)N1CC(=O)N2[C@H](CO)[C@H](c3ccc(C#Cc4cccc(F)c4)cc3)[C@H]2C1,/,/,/,1
CN=c1scc(-c2ccc(F)cc2)n1/N=C/c1ccc(O)c(O)c1,0,37*,/,2
CC(=O)N(C)C[C@H]1Oc2cc(C#Cc3cccc(F)c3)ccc2S(=O)(=O)N([C@@H](C)CO)C[C@H]1C,/,/,2,0
C[C@H]1CN([C@@H](C)CO)S(=O)(=O)c2ccc(/C=C/c3ccccc3)cc2O[C@@H]1CN(C)C(=O)NC1CCCC1,/,/,-5,0
COC1=C/C(=C/c2c(N)n3cc(C)sc3nc2=O)C=CC1=O,0,-1,-2,3
